Mtb FBA inh = Mtb FBA enzyme inhibitors, primary screen, biochemical, fluorescence, strain H37Rv | inhibition, % at 1 µM | Fructose-bisphosphate aldolase (Mycobacterium tuberculosis (strain ATCC 25618 / H37Rv)), … | 360,000 tested, 2.3% active | purified M. tuberculosis FBA, fluorescence read-out; in the data active = inhibition above about 27%;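 also: 0% = vehicle and 100% = reference inhibitor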
CCHFV vOTU inh = CCHFV vOTU protease inhibitors, primary screen, biochemical, Pep-AMC substrate, fluorescence; AID 651958, 2012; 370,000 tested, 0.55% active; inhibition, % at 11.5 µM; also: 0% = vehicle wells with enzyme and 100% = no enzyme wells
Mtb bLac sens = beta-lactam sensitization of Mtb H37Rv, H37Rv; M. tuberculosis H37Rv growth with meropenem, percent inhibition; 330,000 tested, 0.27% active; inhibition, % at 25 µM; AID 434955, 2010; call rule not given here;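 also: growth measured after seven days incubation then overnight dye step; 0% = bacteria only wells and 100% = bacteria with antibiotic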
RecA intein inh = Mtb RecA intein splicing inhibitors, primary screen, biochemical, fluorescence, HTS; inhibition, % (concentration not given with the values); AID 2221, 2009; Protein RecA (Mycobacterium tuberculosis (strain ATCC 25618 / H37Rv)), P9WHJ3; cell-free RecA intein splicing; 290,000 tested, 0.75% active; in the data active = inhibition above about 30%;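 also: 0% = vehicle wells and 100% = reference inhibitor control wells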
Target sequence (P9WHJ3 whole entry, looked up): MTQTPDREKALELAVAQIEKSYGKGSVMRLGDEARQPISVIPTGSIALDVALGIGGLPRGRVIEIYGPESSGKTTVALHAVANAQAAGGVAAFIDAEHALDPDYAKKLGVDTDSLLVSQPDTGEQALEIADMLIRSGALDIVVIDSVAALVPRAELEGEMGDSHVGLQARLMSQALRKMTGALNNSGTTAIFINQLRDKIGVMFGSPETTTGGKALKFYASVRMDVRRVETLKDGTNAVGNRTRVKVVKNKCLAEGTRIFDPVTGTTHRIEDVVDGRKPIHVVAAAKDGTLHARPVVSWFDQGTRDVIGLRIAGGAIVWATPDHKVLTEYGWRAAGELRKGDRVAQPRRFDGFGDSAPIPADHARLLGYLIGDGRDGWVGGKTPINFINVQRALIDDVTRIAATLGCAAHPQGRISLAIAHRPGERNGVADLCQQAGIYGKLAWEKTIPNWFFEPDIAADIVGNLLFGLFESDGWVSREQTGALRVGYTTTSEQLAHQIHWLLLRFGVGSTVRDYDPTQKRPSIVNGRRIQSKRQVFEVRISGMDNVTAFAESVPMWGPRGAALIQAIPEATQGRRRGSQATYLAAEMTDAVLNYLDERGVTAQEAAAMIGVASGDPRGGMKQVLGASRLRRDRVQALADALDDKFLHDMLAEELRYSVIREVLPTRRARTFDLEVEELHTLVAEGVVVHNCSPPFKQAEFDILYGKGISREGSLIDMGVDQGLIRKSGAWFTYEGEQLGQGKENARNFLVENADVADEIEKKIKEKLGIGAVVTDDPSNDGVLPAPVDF
GDH-TPI inh = GDH-TPI coupling enzyme inhibitors, primary screen, artefact control for M. tuberculosis FBA inhibitor project, biochemical, absorbance, full deck; GDH-TPI coupled enzyme counterscreen, NADH absorbance; inhibition, % at 4.8 µM; 360,000 tested, 1.2% active; AID 588335, 2011;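 also: 0% = DMSO wells and 100% = wells lacking the enzyme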
The depositor's hits bear a star; . = no result shown; + = active, no number. An excerpt weighted towards active compounds, which were near 4.2% of everything screened. Rule as the data show it, unless noted: active = inhibition above about 30%; inactive = the rest.

SMILES | Mtb FBA inh | CCHFV vOTU inh | Mtb bLac sens | RecA intein inh | GDH-TPI inh
COc1ccc(-c2cc(C(=O)N/N=C/c3sccc3C)c3ccccc3n2)c(OC)c1 | -1 | 14 | -7 | -19 | 34*
O=C(NN=C1CCCC1)c1sc2ccccc2c1Cl | -2 | -1 | 97 | -1 | 0
O=S1(=O)N=C(N(CCO)/N=C/C=C/c2ccccc2)c2ccccc21 | -3 | 4 | -5 | -2 | 56*
COC(=O)[C@]12C[C@H](CC(=O)N3CCN(C(=O)c4ccco4)CC3)C(=O)N(Cc3ccc(Cl)cc3Cl)C1=C[C@H](C(C)C)O[C@@H]2C1CC1 | . | 15 | . | . | .
Cc1ccccc1OC(C)C(=O)NCc1cccnc1 (configuration not stated) | 0 | -10 | -3 | 0 | -3
COc1cccc(/C=N/NC(=O)c2[nH]c(C)c(C(=O)N/N=C/c3cccc(OC)c3O)c2C)c1O | 1 | 26 | 1 | -5 | 43*
CCOc1ccc(C(=O)N/N=C/c2ccc(-c3ccc(S(=O)(=O)Nc4ncccn4)cc3)o2)cc1 | 26 | 5 | 100 | 2 | 35*
CCN1C(=NCCCOC(C)C)N[C@@H](CCc2ccccc2)[C@H](C(=O)NCCCOC(C)C)[C@H]1C | 3 | 5 | 1 | . | 11
COc1ccc2c(c1)C(=O)N(c1ccccc1OC)C(=O)C2 | -3 | 6 | 14 | 0 | -1
COc1cccc(CNC(=O)[C@H]2CCCN2C(=O)[C@H]2CCCN2C(=O)N2CCOCC2)c1 | . | -3 | . | . | .
C[C@@H]1OC(C2CCCCC2)N(C)[C@H]2C[C@H]3c4[nH]c5cccc(-c6ccccc6)c5c4CCN3C[C@@H]12 (some centres not stated) | . | 3 | . | . | .
Cc1cc(C)c2c(N)c(C(=O)NNC(=O)c3ccccc3)sc2n1 | 6 | -7 | -4 | -15 | 3
CN1C(=O)c2cc(NS(=O)(=O)c3cccc(F)c3)ccc2OC[C@@H]2O[C@H](CC(=O)O)CC[C@H]21 | . | 18 | . | . | .
c1ccc(N2CCN(CC3CCCCC3)CC2)cc1 | 3 | 3 | 15 | -1 | 3
Cc1cccc(-c2cccc3c4c([nH]c23)[C@@H]2C[C@H](N(C)C(=O)c3ccccc3C)[C@H]([C@H](C)O)CN2CC4)c1 | . | -4 | . | . | .
COc1ccc(/C=C/c2cc(-c3ccc(C)cc3)o[n+]2C)cc1 | 12 | -1 | 100 | 1 | 55*
CCc1cc2c(nc1CC)CCCN2S(=O)(=O)c1ccc(OC)cc1 | . | 14 | . | . | .
COc1ccc2cc3cc(C(=O)NCC4CCCO4)oc3nc2c1 (configuration not stated) | + | -257 | 10 | -1 | 30
OCCN(CCO)c1cc2c3ccccc3ccc2c2ccccc12 | 131* | -37 | . | . | 2
Cc1ccc(-c2ccc(/C=N/NC(N)=S)o2)cc1 | 11 | -9 | 96 | 7 | 24
CCN(CC)CCNC(=O)c1cc2c(-c3ccc(Cl)cc3)nn(C)c2s1 | 136* | -47 | 13 | . | 12
CN1C(=O)S/C(=C/c2cccnc2)C1=O | -5 | 7 | 6 | -1 | 32*
CCOc1cc(/C=N/NC(=O)c2cc(-c3cccc(OC)c3)nc3ccccc23)ccc1O | 0 | 12 | 0 | -6 | 37*
O=C1OCCN1C(=O)[C@H]1[C@H](c2ccc(F)cc2)C(c2ccccc2)=NN1c1ccccc1 | 13 | 5 | . | . | 10
Cc1ccc(S(=O)(=O)c2c(C)nn(C(C)(C)C)c2OC(=O)c2ccc(Br)o2)cc1 | -1 | 5 | -2 | 11 | 5
SMILES | Mtb FBA inh | CCHFV vOTU inh | Mtb bLac sens | RecA intein inh | GDH-TPI inh
COc1ccc(/C=N/NC(=S)Nc2cc(S(=O)(=O)N3CCOCC3)ccc2N2CCOCC2)cc1O | 0 | -5 | 4 | 1 | 42*
O=C1NC(c2cccc(C(F)(F)F)c2)c2c(-c3ccccc3)n[nH]c21 (configuration not stated) | . | 5 | . | . | .
COc1cc(/C=N/NC(=O)c2cc(-c3ccccc3)nc3ccccc23)ccc1O | 8 | 3 | 2 | 4 | 46*
CN(C)c1ccc(-c2nnc(-c3ccccc3F)o2)cc1 | 22 | -12 | -2 | -3 | 33*
Cc1c(OC(C)C(=O)O)ccc2c3c(c(=O)oc12)CCCC3 (configuration not stated) | 173* | -56 | -4 | -2 | 3
CN1/C(=C/C(=O)c2cccs2)Sc2ccccc21 | 1 | -7 | 38 | -24 | -10
COc1ccc(CNC(=O)C2CCN(S(=O)(=O)c3c(C)noc3/C=C/N(C)C)CC2)cc1 | 9 | . | 88 | 0 | 45*
CC1(C)Nc2ccccc2C(=O)N1c1ccccc1 | 115* | -9 | -7 | -4 | 8
CCN(CC)C(=O)c1ccc(/C=C/c2c[nH]c3ccccc23)[n+](C)c1 | -27 | 18 | 0 | 7 | 11
Cc1c(CC(=O)NCC(=O)O)c(=O)oc2cc3c(cc12)CCC(C)(C)O3 | + | -187 | -7 | 1 | 30
COC(=O)[C@]12C[C@H](CC(=O)NCc3ccccc3)C(=O)N(CCC3=CCCCC3)C1=C[C@H](COCc1ccccc1)O[C@@H]2C | . | 4 | . | . | .
CCC(=O)Nc1ccc(-c2nnc(-c3ccccc3)o2)cc1 | + | 1 | 34 | 3 | 1
CCCC(=O)N1CCC[C@]2(CC[C@H](CCC(C)=O)O2)C1 | . | -12 | . | . | .
COc1ccc(CNCC#Cc2ccc(C)cc2)c(OC)c1 | . | 9 | . | . | .
Cn1c(/C(C#N)=C/c2ccc(O)cc2)nc2ccccc21 | -10 | 5 | -5 | -2 | 36*
O=C(O)c1cc(NN=Nc2ccc(Br)cc2)cc([N+](=O)[O-])c1 | -1 | 8 | 19 | 4 | 31*
CCOc1c2ccc(C(=O)NCc3ccco3)cc2nn1CC | 39* | -22 | -6 | 0 | 7
Cc1cccc(NC(=O)CN2C(=O)CCSc3ccccc32)c1C | . | -4 | . | . | .
O=C(NCc1ccc(F)c(F)c1)C1CCC(CNS(=O)(=O)c2cccc3cccnc23)CC1 (configuration not stated) | . | 1 | . | . | .
CCN(CC)C1=CC(=[N+]2CCCC2)CC(C)(C)C1 | -5 | 5 | -4 | -3 | 43*
Cc1ccc(-n2c(SCC(=O)c3ccccc3Br)nnc2-c2ccncc2)cc1 | . | 3 | . | . | .
Cc1ccc(/C=C2\C(=O)NC(=O)N(CC3CCCO3)C2=O)s1 (configuration not stated) | -1 | 1 | 10 | -1 | 12
COc1ccc(C2=Nn3c(nnc3C3CCCCC3)SC2)cc1 | . | 7 | . | . | .
FC(F)(F)c1cccc(N2CCN(C3=Nc4ccccc4Sc4ccccc43)CC2)c1 | . | -2 | . | . | .
CCc1cc(=O)oc2c(CN3CCN(C)CC3)c(O)ccc12 | + | -352 | -4 | -42 | 18
